Bioassay records (PubChem BioAssay)
Only some compounds are listed: those with a hit (about 21% of all), similar ones and a draw of the others.
Cycloheximide cs: counter-screen hit for Shiga toxin inhibitors, cycloheximide; cell reporter, cycloheximide protein synthesis inhibition counterscreen; max response, %; actives 12% (n = 300,000); AID 2314; in the data active means max response mostly above about 13%, no sharp cut-off; inactive means mostly below about 14%; further: read at 38.3 µM for the half of the compounds with a filed dose
Shiga inhibitor: blocks Shiga toxin action in Vero cells. inhibition, % at 38.7 µM. Vero cells, Shiga toxin protein synthesis inhibition reporter. actives 9.2% (n = 290,000); in the data active means inhibition mostly above about 28%, no sharp cut-off; inactive means mostly below about 43%
Pf growth 96h: P. falciparum growth inhibition at 96 hours. P. falciparum luciferase reporter growth, 96 h. Potency, µM (highest dose often 28.7 µM), usual class: inhibitors. AID 504834. actives 6.9% (n = 320,000)
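Two parasite generations (96 h, 37 C, 5% CO2) of compound exposure in infected erythrocytes (0.05% parasitemia, 2% hematocrit). Luciferase-reporter P. falciparum; decreased luminescence indicates inhibited growth, aimed at apicoplast-acting delayed death.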
Pf growth 48h: inhibits P. falciparum growth in the first generation, 48 h. P. falciparum luciferase growth in erythrocytes, 48 h. Potency, µM (titrated, usually from 28.7 µM), hits mostly inhibitors. actives 5.9% (n = 310,000)
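Luciferase-expressing P. falciparum in infected erythrocytes (2% hematocrit, 0.1% parasitemia final) in RPMI 1640/0.5% Albumax were exposed to compound for 48 hours at 37 C, 5% CO2; growth read as luminescence.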
Each line names hits and unclear results; the compound was inactive in the other large screens; ! = not active in a repeat. Unless noted, the call rests on the fitted dose curve; in most records, active means well fitted inhibition curve with a large enough effect; inconclusive means small, poorly fitted or top-dose-only effect, or another doubt; inactive means no such curve, though single readings can be large or run the other way.

Nc1[nH]n(-c2ccccc2)c(=O)c1N=Nc1ccccc1[N+](=O)[O-]	Cycloheximide cs 13, Pf growth 96h inconclusive (no result: Pf growth 48h)
O=C(/C=C/c1ccco1)N1CCN(c2ccc(F)cc2)CC1	Pf growth 96h inconclusive, Pf growth 48h inconclusive
COc1ccccc1C(CCN(Cc1ccccc1)C(C)=O)c1ccco1 (stereo not drawn)	Pf growth 96h inconclusive, Pf growth 48h inconclusive
CCC(C)Sc1ccc([C@@H]2[C@H]3C(=O)N(CC)C(=O)[C@H]3[C@]3(C(=O)OC)CCCCN23)cc1 (stereo partly drawn)	Pf growth 96h 3.29µM, Pf growth 48h 2.62µM (no result: Cycloheximide cs, Shiga inhibitor)
CC1=C(C(=O)OC(C)C)C(c2ccc(Cl)cc2)n2c(s/c(=C\c3ccc(OCC(=O)O)cc3)c2=O)=N1 (stereo not drawn)	Pf growth 96h 7.4µM, Pf growth 48h 12µM
CC(C)N=C1NN=C(c2ccc(F)cc2)CS1	Cycloheximide cs 17.9, Shiga inhibitor 80.1
COc1ccc(/C=C/C2=NN(Cc3ccccc3)C(=O)CC2)cc1	none
C=C(C(=O)c1ccccc1)C(c1ccccc1)C(C)C(=O)c1ccccc1 (stereo not drawn)	Pf growth 96h 12µM, Pf growth 48h inconclusive
COc1ccc(/C=N/Nc2cc(C)nc3ccccc23)cc1	Pf growth 48h 0.74µM
Cc1cc(C)c(OCC(=O)N(Cc2ccccc2)C2CCS(=O)(=O)C2)c(C)c1 (stereo not drawn)	Pf growth 96h inconclusive, Pf growth 48h inconclusive
CN1CCN(CCCNC(=O)CCN2C(=O)COc3ccccc32)CC1	none
Cc1cc(C)cc(NC(=O)CS(=O)(=O)c2ccccc2)c1	none
O=C(CN1C(=O)NC2(CCCC2)C1=O)N1CCN(S(=O)(=O)c2cccc(F)c2)CC1	none
CCOC(=O)c1c(C)[nH]c(C(=O)NNC(=O)c2ccccc2)c1C	Cycloheximide cs 31, Shiga inhibitor 89
CCC(NC(=O)COc1cc2c(c3oc(=O)c(C)c(C)c13)CCC(C)(C)O2)C(=O)O (stereo not drawn)	Pf growth 96h inconclusive
O=C(/C=C/c1ccccc1)N1CCC(c2ccccc2)C1 (stereo not drawn)	Cycloheximide cs 59, Shiga inhibitor 74
COc1ccc(N2CC(C(=O)NNC(=O)c3ccc(Br)cc3)CC2=O)c(OC)c1 (stereo not drawn)	none (no result: Cycloheximide cs, Shiga inhibitor)
COc1ccc2cc(C3CC(c4cccs4)=NN3S(C)(=O)=O)c(Cl)nc2c1 (stereo not drawn)	Cycloheximide cs 24, Pf growth 96h inconclusive
Cn1c(=O)n(C)c2cc(N3CCCCC3)c(NC(=O)c3ccccc3)cc21	Pf growth 96h inconclusive, Pf growth 48h inconclusive
Cc1ccccc1S(=O)c1ccccc1C(=O)O (stereo not drawn)	none
COc1ccc(-c2csc(N(CCCN(C)C)C(=O)c3ccc(C(C)(C)C)cc3)n2)cc1	Pf growth 48h 13µM
CN(C(=O)CSc1nnnn1-c1ccccc1)C1CCS(=O)(=O)C1 (stereo not drawn)	none
COc1ccc(N2CCN(C(=O)c3ccc(Br)o3)CC2)cc1	none
CCCCN1CCc2[nH]c(=S)[nH]c(=O)c2C1	none
COc1cccc(OCc2cc(C(=O)N3CCN(C)C(c4ccccc4)C3)no2)c1 (stereo not drawn)	Cycloheximide cs 32.0, Shiga inhibitor 77.2, Pf growth 96h inconclusive
Cn1cc(C(=O)NC2CCCCCCC2)c(=O)c2cc(S(=O)(=O)N3CCCC3)ccc21	Pf growth 96h 8.3µM, Pf growth 48h inconclusive
CCOC(=O)c1c(C)[nH]c(C(=O)COC(=O)C2CC2C)c1C (stereo not drawn)	Cycloheximide cs 47, Shiga inhibitor 60
Cc1cccc(-n2c(SCC(=O)Nc3ncc(Cl)cc3Cl)nc3ccccc32)c1	Pf growth 96h 4.7µM, Pf growth 48h inconclusive
O=C(CSc1ncccn1)c1ccccc1Br	Cycloheximide cs 26, Shiga inhibitor 35
COc1ccc(S(=O)(=O)Cc2ccc(C(=O)NC3CCCCC3)o2)cc1	none
CC(C)CC(=O)Nc1ncc([N+](=O)[O-])s1	Cycloheximide cs 41, Shiga inhibitor 84
CCOC(=O)[C@H]1[C@H]2COc3ccc(OC)cc3[C@@H]2N2C(=O)CN(Cc3ccc(OC)cc3)C(=O)[C@@]12C	Pf growth 96h inconclusive, Pf growth 48h 6.6µM (no result: Cycloheximide cs, Shiga inhibitor)
COc1ccc(NC(=O)C2CCN(Cc3cnn(-c4ccccc4)c3-n3cccc3)CC2)cc1OC	Cycloheximide cs 34, Shiga inhibitor 49, Pf growth 48h inconclusive
CCc1noc(C)c1C(=O)Nc1nnc(C(CC)CC)s1	Pf growth 48h inconclusive (no result: Cycloheximide cs, Shiga inhibitor)
Cc1c(NC(=O)OCCNC(=O)Nc2ccccc2)sc(=S)n1C	Pf growth 96h 4.65µM
COc1cc(NC(=O)c2ccco2)ccc1NC(=O)C(C)C	none (no result: Pf growth 48h)
O=c1[nH][nH]c(C(F)(F)F)c1/C=N/N1CCOCC1	none
